Test results as given in PubChem BioAssay (NCI).
The panel holds about 79,000 compounds, 15% with a hit somewhere; the sample as a whole holds those more often. Cut-off read from the data, not from the text of the source: active = growth inhibition above about 70%; inactive = the rest.

Tests used:
[1] = NCI Yeast Anticancer Drug Screen. Data for the rad50 strain (AID 155);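 note: 0% = growth of vehicle-only cultures of the same strain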; conditions: S. cerevisiae rad50 strain growth inhibition; at 50.0 µM; stronger effect = higher value
Procedure, shortened: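 Vehicle-treated cultures provide the reference for the growth inhibition reported for compound-exposed, repair-deficient yeast.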

[2] = NCI Yeast Anticancer Drug Screen. Data for the mec2-1 strain (AID 157); conditions: S. cerevisiae mec2-1 strain, at 50.0 µM, stronger effect = higher value
Procedure, shortened: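 Using mec2-1 yeast: add compound, measure growth, express inhibition versus vehicle-treated cultures.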

[3] = NCI Yeast Anticancer Drug Screen. Data for the sgs1 mgt1 strain (AID 161);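 note: 0% = growth of cultures given vehicle only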; conditions: S. cerevisiae sgs1 mgt1 strain, at 50.0 µM, stronger effect = higher value
Procedure, shortened: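 This yeast growth screen uses a strain with defined DNA-repair lesions; compound-treated growth is compared with vehicle-treated growth.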

[4] = NCI Yeast Anticancer Drug Screen. Data for the cln2 rad14 strain (AID 165);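 note: 0% = growth equal to vehicle treated cultures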; conditions: S. cerevisiae cln2 rad14 strain, at 50.0 µM, stronger effect = higher value
Procedure, shortened: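 Yeast strain cln2 rad14, bearing defects in cell cycle control and DNA repair, serves as the test system; values reflect growth inhibition compared with vehicle.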

[5] = NCI Yeast Anticancer Drug Screen. Data for the bub3 strain (AID 167); conditions: S. cerevisiae bub3 mutant strain, at 50.0 µM, stronger effect = higher value
Procedure, shortened: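 Mutant yeast screening strain plus compound; vehicle-treated cultures serve as the 0% inhibition reference.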

[6] = NCI Yeast Anticancer Drug Screen. Data for the mlh1 rad18 strain (AID 175); conditions: S. cerevisiae mlh1 rad18 strain growth inhibition; at 50.0 µM; stronger effect = higher value
Procedure, shortened: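 Steps: expose repair-defective yeast to compound; measure growth; express inhibition against vehicle-treated controls.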

Measured: growth inhibition

NC1CCCCC1NCCNC1CCCCC1N (configuration not stated)
inactive: [1] -3.15% | [2] 9.35% | [3] 16.4% | [4] -12.9% | [5] 42.4% | [6] 10.8%

COc1cccc(C(N)=O)c1OC
inactive: [1] 3.35% | [2] 8.05% | [3] -10.9% | [4] -22.4% | [5] 11.7% | [6] -15.2%

CC(=O)OCC1OC(OC(C)=O)C(N(C)C(C)=O)C(OC(C)=O)C1OC(C)=O (configuration not stated)
inactive: [1] 32.8% | [2] 18.6% | [3] 26.8% | [4] 20.6% | [5] -0.55% | [6] 35.6%

C[Si](C)(C)CSC#N
inactive: [1] -16.6% | [2] 6.45% | [3] 12.5% | [4] 4.65% | [5] 2.75% | [6] 11.5%

CSc1ncc2c(n1)-c1ccccc1OC2N1CCOCC1 (configuration not stated)
inactive: [1] -4.95% | [2] 8.1% | [3] -1.65% | [4] -9.55% | [5] -18.4% | [6] 40.7%

O=C(c1ccccc1)N1OC2C=CC1CC2 (configuration not stated)
inactive: [1] 4.6% | [2] 4.6% | [3] 5.1% | [4] -34.2% | [5] -2.1% | [6] -1.8%

COc1cc(CCl)cc(OC)c1OC
inactive: [1] -13.7% | [2] -12% | [3] -7.7% | [4] -21.9% | [5] -7.65% | [6] -11.8%

[O-][n+]1onc2c1CCC(=N\O)/C2=N/Nc1ccccc1
inactive: [1] -1.55% | [2] -1.05% | [3] -15.1% | [4] 34.9% | [5] 18.6% | [6] 11.3%

CC(=O)NC1C(O)C(O)C(CO)OC1n1nc(SCc2ccccc2)c(=O)[nH]c1=O (configuration not stated)
inactive: [1] 3.9% | [2] 11.9% | [3] -12.9% | [4] -5.65% | [5] -24.4% | [6] -36.5%

[O-]/[N+](=C\c1ccc(OCc2ccccc2)cc1)c1ccccc1
inactive: [1] 16.5% | [2] -18.4% | [3] -20.7% | [4] -2.65% | [5] -4.25% | [6] -13.5%

NC(N)=N/N=C(\c1ccc(Cl)cc1)C1CC1
inactive: [1] 2.7% | [2] -5.05% | [3] -11.9% | [4] -13.2% | [5] -65.3% | [6] 10%

N#CC(C(=O)O)C1(c2ccccc2)CCCCC1 (configuration not stated)
inactive: [1] -13% | [2] 4.95% | [3] -5.3% | [4] -16% | [5] 1.1% | [6] -3.45%

O=[N+]([O-])c1ccc(N/N=C(/c2ccccc2)C2CCCC2)c([N+](=O)[O-])c1
inactive: [1] 11.4% | [2] 18.6% | [3] 12.8% | [4] 7.9% | [5] 11.9% | [6] 12.9%

CCCCCCCCCCCCCCCCSCCOC(=O)C1C2CCC(O2)C1C(=O)O (configuration not stated)
inactive: [1] 55.9% | [2] -18.4% | [3] 10.4% | [4] 13.9% | [5] 30.2% | [6] 37.6%

NC(=S)NNC(N)=S
inactive: [1] 2.2% | [2] -12.9% | [3] -7.3% | [4] 17.4% | [5] -3.2% | [6] 24.5%

CNC(=O)CCCCC(=O)NC
inactive: [1] -5.65% | [2] -7.9% | [3] -2.7% | [4] 6.15% | [5] -10.8% | [6] -19.2%

CC(=O)OC1CCC2=C3CCC4(C)C(=O)CCC4C3C(O)C2(C)C1 (configuration not stated)
inactive: [1] 0.05% | [2] -2% | [3] -5.3% | [4] -5.2% | [5] -14.3% | [6] -9.5%

CCOC(=O)c1c[nH]c2c(C(F)(F)F)cccc2c1=O
inactive: [1] 15.6% | [2] -9.1% | [3] 1.55% | [4] 8.75% | [5] 24.6% | [6] 14.6%

C=CCOC(C)OCC=C
inactive: [1] 17.9% | [2] 7.9% | [3] -1.35% | [4] -23.5% | [5] 13.3% | [6] -0.15%

CC(=O)Oc1cc(OC(C)=O)c2c(c1)OC(c1ccc(OC(C)=O)c(OC(C)=O)c1)CC2=O (configuration not stated)
inactive: [1] 21.4% | [2] 3.8% | [3] 18.3% | [4] 3.95% | [5] 3.85% | [6] 28%

O=S(=O)(N/N=C(/CC/C(=N\NS(=O)(=O)c1ccccc1)c1ccccc1)c1ccccc1)c1ccccc1
inactive: [1] 27.7% | [2] 5.2% | [3] 11.7% | [4] 7.55% | [5] -2% | [6] 7.95%

COC(=O)C1=C(C)N(NC(N)=O)C2(N)N(NC(N)=O)C(C)=C(C(=O)OC)C12C(=O)OC (configuration not stated)
inactive: [1] -9.65% | [2] -31.2% | [3] -43.2% | [4] -9.7% | [5] -4% | [6] -26.4%

CCN(CC)c1ccc(N=Nc2ccc([N+](=O)[O-])cc2OC(=O)/C=C/c2ccccc2)c(OC(=O)/C=C/c2ccccc2)c1
inactive: [1] -17.6% | [2] -47.9% | [3] -12.9% | [4] 5.6% | [5] -32.5% | [6] -22.8%

O=C(O)/C=C/C(=O)Nc1ccccc1Cl
inactive: [1] 10.4% | [2] 29.6% | [3] 48.9% | [4] 0% | [5] 42.2% | [6] 21%

Nc1ccc(C(=O)CC(=O)c2cccc([N+](=O)[O-])c2)cc1
inactive: [1] 26.4% | [2] 20.4% | [3] 39.4% | [4] 21.5% | [5] 27.4% | [6] 2.1%

CC(N=Nc1ccccc1)/N=N/c1nn[nH]n1 (configuration not stated)
inactive: [1] 23.8% | [2] -12.2% | [3] -11.6% | [4] -84% | [5] -22% | [6] -3.25%

Cc1ccc(C2CCC(C#N)=CN2C)cc1 (configuration not stated)
inactive: [1] 11.5% | [2] -0.25% | [3] 1.5% | [4] -39.4% | [5] -13% | [6] 3.6%

CC(=O)OC1C(COC(N)=O)OC(n2c(-c3ccc(C)cc3)cc(-c3ccccc3)c(C#N)c2=O)C(OC(C)=O)C1OC(C)=O (configuration not stated)
inactive: [1] -18.4% | [2] 7.25% | [3] 4.75% | [4] 22.4% | [5] 26.9% | [6] 11.3%

CC(=O)NCc1cccc[n+]1[O-]
inactive: [1] 14.8% | [2] -12% | [3] -3.8% | [4] -59.3% | [5] -6.85% | [6] -7.2%

CC1(C)CC(=O)C(C=O)C(=O)C1
inactive: [1] -6.85% | [2] -13.7% | [3] -38.3% | [4] -2.3% | [5] 3% | [6] -22.9%

CN1CCC(=O)C(c2ccccc2)(c2ccccc2)CC1
inactive: [1] -8% | [2] -8.6% | [3] 3.45% | [4] -24.9% | [5] 28.4% | [6] -26.7%

COc1ccc(CCN=C(N)CCl)cc1
inactive: [1] 11.8% | [2] 10.8% | [3] 7.4% | [4] 6.65% | [5] 18.9% | [6] -2%

Clc1ccc2ccc3ccc(Cl)nc3c2n1
inactive: [1] 18.5% | [2] 20.4% | [3] 26.4% | [4] -18.5% | [5] 8.5% | [6] 9.95%

O=C(Oc1ccc(OC(=O)c2ccc([N+](=O)[O-])cc2)cc1)c1ccccc1
inactive: [1] 9.85% | [2] -2.25% | [3] -1.4% | [4] 26.4% | [5] -3.05% | [6] 5.25%

N#CC(=S)N(C(=O)c1ccc(Cl)cc1)c1ccccc1Cl
inactive: [1] -1.4% | [2] 28.6% | [3] 12.6% | [4] -18.9% | [5] 45.5% | [6] 24.9%

Cc1ccc(S(=O)(=O)N2CCCN(S(=O)(=O)c3ccc(C)cc3)COC2)cc1
inactive: [1] 4.1% | [2] 11.6% | [3] -8.4% | [4] 3.1% | [5] -10.4% | [6] -1.25%

CN(C)CCCN1N=Nc2cccc3cccc1c23
inactive: [1] 1.75% | [2] 8.25% | [3] -14.3% | [4] 11.7% | [5] 15.2% | [6] 20.1%

COC(=O)c1ccc(C[P+](c2ccccc2)(c2ccccc2)c2ccccc2)cc1
inactive: [1] 15.5% | [2] 7.75% | [3] 44.3% | [4] 40.2% | [5] 0.95% | [6] 43.1%

CC(=O)c1ccc(C)c([N+](=O)[O-])c1
inactive: [1] -13.2% | [2] -5.65% | [3] -11.6% | [4] -48.1% | [5] -7.15% | [6] -0.6%

Cc1cccnc1C(=O)O.[Cu+2]
inactive: [1] -9.55% | [2] -0.45% | [3] -29.1% | [4] -45.2% | [5] -32.8% | [6] -7.4%

COC1CCC2CC3(CCC2(C)C1O)OCCO3 (configuration not stated)
inactive: [1] 1.25% | [2] 0.85% | [3] -1.45% | [4] -12.3% | [5] 26.1% | [6] -14.4%

Cc1nc(Br)c([N+](=O)[O-])[nH]1
inactive: [1] 6.9% | [2] -6.4% | [3] -2.4% | [4] -47.9% | [5] -9.75% | [6] 4.8%
